Data reported in PubChem BioAssay (NCI).
Compounds without any hit were thinned out: in the full panel of roughly 83,000, 20% have a hit.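 Compound tested at a single concentration for 48 hours in 96-well plates; a percent growth value below 10 was scored as active.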 Values without a mark were called inactive. Active and inactive are the calls of the source.

How the values were obtained:
Experiment in all cases: NCI-60 one-dose screen, 48 h (100 = growth as untreated, 0 = no growth, -100 = all killed)
Conditions in all cases: 10 µM unless noted
NCI-H23 lung = test system: NCI-H23 lung
NCI-H226 lung = test system: NCI-H226 lung
HOP-62 NSCLC = test system: HOP-62 NSCLC
NCI-H460 lung = test system: NCI-H460 lung
NCI-H522 lung = test system: NCI-H522 lung
A549/ATCC NSCLC = test system: A549/ATCC NSCLC
786-0 renal = test system: 786-0 renal
COLO 205 colon = test system: COLO 205 colon
HOP-92 NSCLC = test system: HOP-92 NSCLC

| SMILES | growth (NCI-H23 lung) | growth (NCI-H226 lung) | growth (HOP-62 NSCLC) | growth (NCI-H460 lung) | growth (NCI-H522 lung) | growth (A549/ATCC NSCLC) | growth (786-0 renal) | growth (COLO 205 colon) | growth (HOP-92 NSCLC) |
| --- | --- | --- | --- | --- | --- | --- | --- | --- | --- |
| COc1ccc(-c2cc3ccc(N(C)C)cc3nc2N)c(F)c1 | 19% | 48.2% | 40.3% | 31.9% | 31% | 40.8% | 48.3% | 12.2% |  |
| Nc1ncc(-c2ccc3ncnc(Nc4cncc(Cl)c4)c3c2)cn1 | 65.1% | 55.2% | 65.6% | 67.8% | 55.5% | 65.4% | 65.8% | 75.6% | -0.664% (active) |
| O=C1OC(c2ccc(-c3ccccc3)cc2)=C/C1=C/C=C/c1ccccc1 | 100% | 82.3% | 97.1% | 103% | 95.1% | 9.59% (active) |  | 120% |  |
| COC(=O)Nc1nc2ccc(Sc3ccccc3)cc2[nH]1 | 32.7% | 19.9% | 29.4% | 6.37% (active) | 13.4% | 13.4% | 33.7% | -14.7% (active) | 54.2% |
| Nc1nc(-c2cc3c(cc2Cl)NC(=O)/C3=C/c2ccc(Cl)cc2)cs1 | 49.1% | 72.3% | 63% | 53.1% | 17.3% | 64.5% | 43.7% | 61.7% | 17.8% |
| CC(=O)N1N=C(CCC(=O)c2nc3ccc([N+](=O)[O-])cc3[nH]2)OC1c1ccc(O)cc1 (stereo not drawn) | 93.2% | 101% |  | 103% | 51.3% | 106% | 106% | 92.3% | 118% |
| CC(C)NCC(O)COc1ccc(CC(N)=O)cc1 (stereo not drawn) | 105% | 102% | 102% | 109% | 94.9% | 106% | 97.2% | 114% | 85.6% |
| COc1ccc(C[C@H](N)C(=O)N[C@@H]2[C@@H](CO)OC(n3cnc4c(N(C)C)ncnc43)[C@@H]2O)cc1 (stereo partly drawn) | -39.4% (active) | -65.2% (active) |  | -67% (active) | -68.7% (active) | -57.9% (active) | -87.6% (active) | -63.2% (active) | -67.1% (active) |
| O=[N+]([O-])c1ccccc1NC1c2ccccc2Oc2ccccc21 | 79.1% | 78% | 70% | 15.1% | 26.3% | 44.9% | 94.5% | 69.3% | 48.4% |
| CC1CCc2cc(F)cc3c(=O)c(C(=O)O)cn1c23 (stereo not drawn) | 91.5% | 103% | 106% | 105% | 110% | 104% | 87.1% | 104% | 91.9% |
| COc1ccc(N)c(S)c1 | 92.3% | 92.8% | 90.5% | 106% | 84.5% | 77.1% | 107% | 84.5% |  |
| C/C(=N/O)c1ccc(NC(=O)Cn2nc(-c3ccc(Cl)cc3)nc2N)cc1 | 92.7% | 82.9% | 88.8% | 100% | 68.7% | 79.3% | 109% | 101% | 99.2% |
| COc1ccc(-c2coc3c(CO)c(O)ccc3c2=O)cc1 | 79.5% | 61.7% | 53% | 32.7% | 67.2% | 90.5% | 90.3% | 115% | 55.8% |
| S=c1n(CNc2ccc(Cl)nn2)nc(-c2cc(Cl)cc(Cl)c2Cl)n1/N=C/c1ccc(Cl)cc1 | 88.5% | 96.1% | 81.6% | 110% | 72.2% | 138% | 81.9% | 132% |  |
| COc1ccc2c(c1)nnn1c3ncccc3c(N=O)c21 | -23.8% (active) | -57.7% (active) | -41.7% (active) | -70% (active) | -85.7% (active) | 6.65% (active) | -63.1% (active) | -61% (active) | -49.2% (active) |
| O=C(/C=C/c1ccccc1)Oc1ccc(/C=C/c2cc(OC(=O)/C=C/c3ccccc3)cc(OC(=O)/C=C/c3ccccc3)c2)cc1 | 102% | 91.4% |  | 100% | 77% | 83.9% | 102% | 97.4% | 95.8% |
| CNCCCOc1c(Br)cc(CCNC(=O)/C(Cc2ccc(OC)c(Br)c2)=N/O)cc1Br | 62.7% | 77.3% | 67.5% | 15.8% | 29.3% | 49.7% | 40.6% | -58.6% (active) | 40.9% |
| O=c1cc(Cl)[nH]c(=O)[nH]1 | 98.9% | 97.5% | 83.2% | 108% | 67.7% | 79.5% | 101% | 97.5% | 98.2% |
| Nc1ncnc2c1ncn2C1OC(COC(c2ccccc2)(c2ccccc2)c2ccccc2)C(O)C1O (stereo not drawn) | 89.8% | 92.1% | 95.2% | 25.9% | 97.4% | 94.3% | 99.1% | 99.4% | 86.6% |
